The source of these data is PubChem BioAssay (Tox21).

“And” between values parts separate entries of the source, which are not always exact repeats. Equal entries are not always repeated. Inconclusive results are not listed. More than one record can exist for a structure, and the calls need not agree. The source made the active and inactive calls. Unless noted, calls follow the shape of the dose curve; as a rule, active = well fitted curve in the direction sought with a large enough effect in the repeat runs; inconclusive = weak or mixed curves; inactive = no such curve, though single readings can be large; an effect the other way counts as inactive or inconclusive.

The nature of assay [1]: Human pregnane X receptor (PXR) small molecule agonists, qHTS cell viability counter screen (AID 1346977). Also: nearly all actives have a fitted effect of over 50% in size. A digest of the protocol:
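PXR-Luc HepG2 cells (2,000/well, 5% charcoal-stripped FBS) preincubated 5 hr, then exposed to compounds 24 hr at 37 C. Viability read in the same wells by CellTiter-Fluor fluorescence, reagent added at 23 hr, 1 hr incubation.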

Assay [2] is described as follows: Caspase-3/7 induction in HepG2 cells by small molecules, qHTS assay (AID 1346978). Also: nearly all actives have a fitted effect of over 15% in size. A digest of the protocol:
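Wild-type HepG2 cells (2,000/well) were settled 5 h at 37 C, 5% CO2, then exposed to compounds in DMSO for 17 h. Caspase-3/7 activity was read by luminescence 30 min after adding Caspase-Glo 3/7 reagent at room temperature.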

Assay [3] in a line: Caspase-3/7 induction in CHO-K1 cells by small molecules, qHTS cell viability counter screen (AID 1346979). Also: nearly all actives have a fitted effect of over 35% in size. A digest of the protocol:
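Wild-type CHO-K1 cells (1,500/well) treated with compound after 5 h plating; after 16 h at 37C, viability read as CellTiter-Fluor fluorescence following 1 h reagent incubation, in the same wells as the caspase read.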

The nature of assay [4]: Caspase-3/7 induction in CHO-K1 cells by small molecules, qHTS assay (AID 1346980). Also: nearly all actives have a fitted effect of over 15% in size. The gist of the method: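 Wild-type cells were seeded at 1,500 per well and settled 5 hr at 37 C, 5% CO2, then exposed to DMSO-dissolved compounds for 17 hr. Caspase-Glo 3/7 reagent was added, and luminescence was read after 30min at room temperature.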
Assay [5] in a line: Caspase-3/7 induction in HepG2 cells by small molecules, qHTS cell viability counter screen (AID 1346981). Also: series mostly up to about 92 µM; nearly all actives have a fitted effect of over 30% in size. The gist of the method:
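The parent HepG2 line is plated at 2,000 cells per well and rested 5 hr before compound pinning from DMSO stocks. Following a 16-hr treatment at 37 C, a fluorogenic live-cell substrate (CellTiter-Fluor) reports viability after 1 hr.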

Assay [6] deals with Nuclear receptor subfamily 1 group I member 2 (Homo sapiens) (UniProt O75469). Nature of the assay: Human pregnane X receptor (PXR) small molecule agonists, qHTS assay (AID 1346982). Also: nearly all actives have a fitted effect of over 35% in size. Also: potency is read from the fitted curve at half-maximal effect. The gist of the method:
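After plating in 5% charcoal-stripped FBS and a 5 hr rest, PXR-Luc HepG2 cells received compounds in DMSO. Following 24 hr at 37 C, ONE-Glo was added and light output read.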

Assay [7] deals with Acetylcholinesterase (Homo sapiens) (UniProt P22303). Nature of the assay: Acetylcholinesterase (AChE) small molecule antagonists: colormetric cell-based qHTS assay (AID 1347395; calls by dose curve; also: nearly all actives have a fitted effect of over 30% in size; also: potency is read from the fitted curve at half-maximal effect). A digest of the protocol: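 SH-SY5Y cells attached overnight, exposed to compound 30 min at 37 C, then given DTNB/acetylthiocholine; after 90 min at 37 C, colorimetric thiocholine read gives cellular AChE activity.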

The target is the same in assay [8]. Nature of the assay: Acetylcholinesterase (AChE) small molecule antagonists: enzyme-based qHTS assay (AID 1347397; calls by dose curve; also: nearly all actives have a fitted effect of over 55% in size; also: potency is read from the fitted curve at half-maximal effect). To be noted: Potency: AChE enzyme activity inhibition. A digest of the protocol: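 Compound or DMSO vehicle was pin-transferred onto recombinant human AChE (50 mU/mL as dispensed) and left 30 min at room temperature. Acetylthiocholine with DTNB then started the reaction, read colorimetrically 10 min later.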

The target is the same in assay [9]. Nature of the assay: Acetylcholinesterase (AChE) small molecule antagonists: fluorescence cell-based qHTS assay (AID 1347398; calls by dose curve; also: nearly all actives have a fitted effect of over 50% in size; also: potency is read from the fitted curve at half-maximal effect). To be noted: Potency: AChE activity. The gist of the method:
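Using neuroblastoma SH-SY5Y cells as the enzyme source, test chemicals are preincubated 30 min at 37 C; AChE-driven acetylthiocholine cleavage is then quantified by thiocholine-dependent Thiolite Green fluorescence after 40 min at room temperature.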

The target is the same in assay [10]. The experiment in a line: Acetylcholinesterase (AChE) small molecule antagonists: enzyme-based qHTS assay with human liver microsomes (AID 1347399; calls by dose curve; also: nearly all actives have a fitted effect of over 60% in size; also: potency is read from the fitted curve at half-maximal effect). As to conditions: Potency: qHTS inhibition. The gist of the method: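 Recombinant human AChE (50 mU/mL in the enzyme mix) and human liver microsomes (0.25 mg/mL final) were preincubated with compound and NADPH (0.25 mg/mL final) for 30 min at 37 C. Acetylthiocholine/DTNB was then added; thiocholine was read colorimetrically after 10 min at room temperature.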

For assay [11], the target named is Cytochrome P450 2D6 (Homo sapiens) (UniProt P10635). Nature of the assay: Cytochrome P450 Family 2 Subfamily D Member 6 (CYP2D6) small molecule antagonists: luciferase reporter qHTS assay (AID 1671196). Also: nearly all actives have a fitted effect of over 50% in size. Also: potency is read from the fitted curve at half-maximal effect. The gist of the method:
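Quantitative HTS of Tox21 chemicals against CYP2D6 using a luminescent proluciferin substrate. After NADPH addition, 1 h room-temperature reaction; luminescence recorded 20 min post detection reagent.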

Assay [12] has as its target Cytochrome P450 2C19 (Homo sapiens) (UniProt P33261). The experiment in a line: Cytochrome P450 Family 2 Subfamily C Member 19 (CYP2C19) small molecule antagonists: luciferase reporter qHTS assay (AID 1671197). Also: nearly all actives have a fitted effect of over 65% in size. Also: potency is read from the fitted curve at half-maximal effect. A digest of the protocol: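 P450-Glo CYP2C19 system: enzyme-substrate mix with compound 10 min at room temperature, then NADPH regeneration solution, 1 h at 37C. Proluciferin-to-luciferin conversion detected by luminescence after 20 min with detection reagent; ketoconazole as positive control.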

Assay [13] addresses Cytochrome P450 2C9 (Homo sapiens) (UniProt P11712). The experiment in a line: Cytochrome P450 Family 2 Subfamily C Member 9 (CYP2C9) small molecule antagonists: luciferase reporter qHTS assay (AID 1671198). Also: nearly all actives have a fitted effect of over 50% in size. Also: potency is read from the fitted curve at half-maximal effect. The gist of the method: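 CYP2C9 activity was measured with a P450-Glo proluciferin substrate. Enzyme–substrate mix was held with compound for 10 min at room temperature, then NADPH regeneration solution was added for 1 h at 37C. Luciferin product was read as luminescence.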

Assay [14] concerns the target Cytochrome P450 1A2 (Homo sapiens) (UniProt P05177). The experiment in a line: Cytochrome P450 Family 1 Subfamily A Member 2 (CYP1A2) small molecule antagonists: luciferase reporter qHTS assay (AID 1671199). Also: nearly all actives have a fitted effect of over 50% in size. Also: potency is read from the fitted curve at half-maximal effect. The gist of the method:
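Quantitative high-throughput format using the P450-Glo CYP1A2 system. Reaction initiated by NADPH regeneration solution, 1 h at room temperature, then stopped with detection reagent; luminescence measured 20 min later.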

The target in assay [15] is Voltage-gated inwardly rectifying potassium channel KCNH2 (Homo sapiens) (UniProt Q12809). Nature of the assay: Human Ether-a-go-go-Related Gene (hERG) channel small molecule antagonists: fluorescence cell-based qHTS assay (AID 1671200). The gist of the method: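 hERG-U2OS cells plated overnight at 37 C, loaded with FluxOR II dye 1 h at RT in dark; after 10 min, thallium stimulus added. Fluorescence (480/540 nm) read kinetically for 2 min at 1 s intervals.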

For assay [16], the target named is Cytochrome P450 3A4 (Homo sapiens) (UniProt P08684). Nature of the assay: Cytochrome P450 Family 3 Subfamily A Member 4 (CYP3A4) small molecule antagonists: luciferase reporter qHTS assay (AID 1671201). Also: nearly all actives have a fitted effect of over 50% in size. Also: potency is read from the fitted curve at half-maximal effect. A digest of the protocol:
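P450-Glo CYP3A4 luminescent assay: compounds preincubated 10 min at room temperature with enzyme and proluciferin substrate, NADPH regeneration added, 1 h room-temperature reaction, stopped with luciferin detection reagent; luminescence read after 20 min. Ketoconazole positive control.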

The target of assay [17] is Nuclear receptor subfamily 1 group I member 2 (Rattus norvegicus) (UniProt Q9R1A7). The experiment in a line: Rat pregnane X receptor (rPXR) activation by small molecules, qHTS assay (AID 1346983). Also: nearly all actives have a fitted effect of over 20% in size. To be noted: rPXR luciferase reporter cells, One-Glo luminescence, 24 h; stronger effect = higher value. The gist of the method:
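Cell-based rPXR luciferase reporter assay, 2,000 cells per well, rested 5hr at 37 C before compound addition in DMSO, then 24 hr at 37 C. One-Glo reagent was added and luminescence read after 30 min at room temperature.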

Assay [18] deals with Nuclear receptor subfamily 1 group I member 2 (Homo sapiens) (UniProt O75469). Nature of the assay: CYP3A4 induction through human pregnane X receptor (PXR) by small molecules, qHTS assay (AID 1346984). Also: nearly all actives have a fitted effect of over 40% in size. The gist of the method: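 Human PXR activation is tracked via CYP3A4 promoter-luciferase in DPX-2 (HepG2) cells. Compounds treat cells for 24hr at 37C, and luminescence is read after One-Glo.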

Assay [19] shares this target. The experiment in a line: Human pregnane X receptor (PXR) activation by small molecules, qHTS assay (AID 1346985). Also: nearly all actives have a fitted effect of over 40% in size. The gist of the method:
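DPX-2 cells (HepG2 co-transfected with a PXR response element and a CYP3A4-promoter luciferase construct) were seeded at 2,000 per well, rested 5 hr at 37C, then exposed to DMSO-dissolved compounds for 24 hr. Activation was read as luciferase luminescence.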
% is scaled to controls: 0 for no effect and ±100 for the full control effect.

Sequence of Cytochrome P450 2D6 (Homo sapiens) (P10635 whole entry, looked up): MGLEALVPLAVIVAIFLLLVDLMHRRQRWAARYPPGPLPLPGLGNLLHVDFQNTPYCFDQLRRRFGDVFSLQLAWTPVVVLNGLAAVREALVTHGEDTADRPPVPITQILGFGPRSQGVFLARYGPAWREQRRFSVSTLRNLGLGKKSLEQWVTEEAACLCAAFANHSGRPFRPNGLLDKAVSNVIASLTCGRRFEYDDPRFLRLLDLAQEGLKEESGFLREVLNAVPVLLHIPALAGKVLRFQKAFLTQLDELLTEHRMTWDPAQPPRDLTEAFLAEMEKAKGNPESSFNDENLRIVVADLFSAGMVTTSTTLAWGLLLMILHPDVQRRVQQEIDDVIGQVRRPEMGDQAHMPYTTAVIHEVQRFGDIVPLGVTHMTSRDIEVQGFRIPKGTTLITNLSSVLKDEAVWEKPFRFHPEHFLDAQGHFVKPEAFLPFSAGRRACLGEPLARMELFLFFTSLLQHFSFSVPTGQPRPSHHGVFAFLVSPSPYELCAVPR
Sequence of Cytochrome P450 3A4 (Homo sapiens) (P08684 whole entry, looked up): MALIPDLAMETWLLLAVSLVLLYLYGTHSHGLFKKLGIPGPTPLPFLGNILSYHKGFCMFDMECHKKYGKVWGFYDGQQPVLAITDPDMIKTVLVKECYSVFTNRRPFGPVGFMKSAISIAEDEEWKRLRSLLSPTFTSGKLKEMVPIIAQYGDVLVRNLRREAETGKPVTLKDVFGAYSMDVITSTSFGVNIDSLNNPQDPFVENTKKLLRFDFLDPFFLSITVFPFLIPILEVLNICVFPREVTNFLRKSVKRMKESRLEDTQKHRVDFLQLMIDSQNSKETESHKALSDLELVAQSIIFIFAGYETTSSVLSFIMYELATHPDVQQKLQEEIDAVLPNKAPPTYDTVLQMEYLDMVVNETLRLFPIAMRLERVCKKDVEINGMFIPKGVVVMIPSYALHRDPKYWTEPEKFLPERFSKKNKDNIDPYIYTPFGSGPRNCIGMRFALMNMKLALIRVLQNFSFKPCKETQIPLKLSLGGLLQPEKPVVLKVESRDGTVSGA
Sequence of Cytochrome P450 1A2 (Homo sapiens) (P05177 whole entry, looked up): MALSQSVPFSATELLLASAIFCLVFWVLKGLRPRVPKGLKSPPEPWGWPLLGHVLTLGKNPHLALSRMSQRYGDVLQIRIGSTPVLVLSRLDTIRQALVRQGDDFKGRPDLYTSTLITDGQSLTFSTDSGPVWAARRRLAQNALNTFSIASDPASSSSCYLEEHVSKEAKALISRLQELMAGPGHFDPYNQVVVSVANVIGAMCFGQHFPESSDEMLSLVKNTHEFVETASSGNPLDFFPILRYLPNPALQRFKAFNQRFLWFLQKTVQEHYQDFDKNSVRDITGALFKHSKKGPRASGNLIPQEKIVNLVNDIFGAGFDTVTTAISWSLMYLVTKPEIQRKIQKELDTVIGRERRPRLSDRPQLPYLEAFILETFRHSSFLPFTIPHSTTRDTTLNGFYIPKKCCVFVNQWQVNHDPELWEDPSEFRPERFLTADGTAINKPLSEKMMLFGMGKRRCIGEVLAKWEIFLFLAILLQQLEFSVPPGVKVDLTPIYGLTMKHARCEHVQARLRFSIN
Sequence of Cytochrome P450 2C9 (Homo sapiens) (P11712 whole entry, looked up): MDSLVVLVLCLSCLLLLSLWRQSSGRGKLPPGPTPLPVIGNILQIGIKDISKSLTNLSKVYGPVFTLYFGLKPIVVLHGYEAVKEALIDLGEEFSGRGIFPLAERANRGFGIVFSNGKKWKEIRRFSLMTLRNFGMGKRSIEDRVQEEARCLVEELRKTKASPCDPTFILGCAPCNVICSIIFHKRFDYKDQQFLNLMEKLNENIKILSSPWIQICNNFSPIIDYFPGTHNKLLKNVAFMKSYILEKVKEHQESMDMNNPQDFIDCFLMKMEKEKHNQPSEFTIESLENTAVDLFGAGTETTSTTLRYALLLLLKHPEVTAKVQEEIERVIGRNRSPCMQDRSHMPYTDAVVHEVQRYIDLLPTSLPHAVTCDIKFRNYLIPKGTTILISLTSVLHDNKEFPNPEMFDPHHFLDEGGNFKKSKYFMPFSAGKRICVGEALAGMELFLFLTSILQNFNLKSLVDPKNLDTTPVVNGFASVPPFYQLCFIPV
Sequence of Nuclear receptor subfamily 1 group I member 2 (Homo sapiens) (O75469 whole entry, looked up): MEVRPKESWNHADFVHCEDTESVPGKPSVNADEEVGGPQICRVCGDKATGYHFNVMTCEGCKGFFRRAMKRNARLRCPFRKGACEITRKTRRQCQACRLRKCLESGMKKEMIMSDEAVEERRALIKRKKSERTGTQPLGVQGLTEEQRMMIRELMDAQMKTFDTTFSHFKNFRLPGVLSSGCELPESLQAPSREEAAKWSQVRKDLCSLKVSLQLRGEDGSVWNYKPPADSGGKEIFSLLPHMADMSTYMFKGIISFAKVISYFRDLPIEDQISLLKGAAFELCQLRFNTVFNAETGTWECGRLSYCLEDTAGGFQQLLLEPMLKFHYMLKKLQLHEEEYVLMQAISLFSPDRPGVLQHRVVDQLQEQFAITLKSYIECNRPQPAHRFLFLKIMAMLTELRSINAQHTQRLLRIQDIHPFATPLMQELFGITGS
Sequence of Acetylcholinesterase (Homo sapiens) (P22303 whole entry, looked up): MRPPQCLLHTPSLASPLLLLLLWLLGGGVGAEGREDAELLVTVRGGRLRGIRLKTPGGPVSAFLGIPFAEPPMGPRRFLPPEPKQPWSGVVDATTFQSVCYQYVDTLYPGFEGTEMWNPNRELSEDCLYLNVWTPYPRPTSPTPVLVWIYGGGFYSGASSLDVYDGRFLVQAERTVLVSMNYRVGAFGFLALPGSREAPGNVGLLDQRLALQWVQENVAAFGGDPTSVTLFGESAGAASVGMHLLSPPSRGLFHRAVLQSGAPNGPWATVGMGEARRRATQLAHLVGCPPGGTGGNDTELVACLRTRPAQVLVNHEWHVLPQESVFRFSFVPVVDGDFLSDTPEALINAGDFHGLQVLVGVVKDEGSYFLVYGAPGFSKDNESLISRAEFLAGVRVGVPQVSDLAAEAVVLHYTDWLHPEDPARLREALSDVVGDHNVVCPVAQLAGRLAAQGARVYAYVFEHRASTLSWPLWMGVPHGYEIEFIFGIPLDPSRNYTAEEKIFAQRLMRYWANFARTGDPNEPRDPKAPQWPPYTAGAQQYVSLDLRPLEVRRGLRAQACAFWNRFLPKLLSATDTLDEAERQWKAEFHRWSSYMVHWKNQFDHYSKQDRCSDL
Sequence of Cytochrome P450 2C19 (Homo sapiens) (P33261 whole entry, looked up): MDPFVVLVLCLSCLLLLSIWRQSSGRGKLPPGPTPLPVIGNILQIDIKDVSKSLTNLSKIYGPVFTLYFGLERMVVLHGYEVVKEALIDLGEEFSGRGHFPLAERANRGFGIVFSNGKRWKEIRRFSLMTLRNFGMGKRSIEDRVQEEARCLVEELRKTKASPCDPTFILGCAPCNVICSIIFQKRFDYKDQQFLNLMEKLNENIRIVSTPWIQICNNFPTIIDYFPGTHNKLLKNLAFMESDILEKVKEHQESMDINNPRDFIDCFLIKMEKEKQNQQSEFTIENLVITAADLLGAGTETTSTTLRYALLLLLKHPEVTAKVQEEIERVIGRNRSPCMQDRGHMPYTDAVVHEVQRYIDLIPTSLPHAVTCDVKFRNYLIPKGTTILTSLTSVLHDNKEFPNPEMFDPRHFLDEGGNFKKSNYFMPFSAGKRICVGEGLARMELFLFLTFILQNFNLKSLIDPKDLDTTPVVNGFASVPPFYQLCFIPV
Sequence of Voltage-gated inwardly rectifying potassium channel KCNH2 (Homo sapiens) (Q12809 whole entry, looked up): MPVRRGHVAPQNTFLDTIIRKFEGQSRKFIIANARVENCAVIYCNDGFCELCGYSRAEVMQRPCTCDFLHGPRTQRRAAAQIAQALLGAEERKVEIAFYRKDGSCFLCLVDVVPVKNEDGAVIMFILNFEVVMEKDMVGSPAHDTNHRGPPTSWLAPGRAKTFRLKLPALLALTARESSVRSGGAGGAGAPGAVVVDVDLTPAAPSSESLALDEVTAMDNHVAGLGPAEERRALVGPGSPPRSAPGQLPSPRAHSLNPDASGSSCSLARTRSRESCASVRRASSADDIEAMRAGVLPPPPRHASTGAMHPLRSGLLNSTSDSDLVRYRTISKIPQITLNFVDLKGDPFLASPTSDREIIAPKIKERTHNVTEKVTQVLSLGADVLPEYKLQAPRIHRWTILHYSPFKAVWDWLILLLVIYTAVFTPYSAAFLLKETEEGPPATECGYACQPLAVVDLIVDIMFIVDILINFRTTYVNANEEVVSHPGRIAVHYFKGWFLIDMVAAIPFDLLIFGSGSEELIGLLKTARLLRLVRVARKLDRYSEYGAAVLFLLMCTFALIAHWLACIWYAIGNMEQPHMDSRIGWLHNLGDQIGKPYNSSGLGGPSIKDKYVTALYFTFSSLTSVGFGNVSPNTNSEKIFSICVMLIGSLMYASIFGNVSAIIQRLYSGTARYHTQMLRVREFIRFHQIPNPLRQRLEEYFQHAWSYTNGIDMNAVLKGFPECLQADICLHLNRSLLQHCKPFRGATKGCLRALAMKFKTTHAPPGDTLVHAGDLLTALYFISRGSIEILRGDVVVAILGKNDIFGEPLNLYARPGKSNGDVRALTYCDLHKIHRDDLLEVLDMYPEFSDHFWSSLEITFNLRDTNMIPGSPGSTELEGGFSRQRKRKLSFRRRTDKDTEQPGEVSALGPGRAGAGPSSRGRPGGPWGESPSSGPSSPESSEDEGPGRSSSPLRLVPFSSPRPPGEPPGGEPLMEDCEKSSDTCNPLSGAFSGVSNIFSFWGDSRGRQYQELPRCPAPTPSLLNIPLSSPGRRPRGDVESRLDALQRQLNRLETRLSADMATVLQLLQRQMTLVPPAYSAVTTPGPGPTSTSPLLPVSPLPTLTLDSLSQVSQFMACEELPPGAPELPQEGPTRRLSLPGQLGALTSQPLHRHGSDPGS

Take `O=NN1CCOCC1`: the Potency entry in assay [1], in [2], in assay [3], in [4], in assay [5] and in assay [6] was “inactive” each time. Moreover, the Potency entry in assay [7], in assay [8], in assay [9], in [10], in assay [11] and in assay [12] was “inactive” each time. Further, the Potency entry in [13], in assay [14], in assay [15] and in assay [16] was “inactive” throughout.
For `CCOP(=S)(OCC)OP(=S)(OCC)OCC`, the Potency result in [1], in [2], in [3], in [4], in assay [5] and in assay [6] was “inactive” in each case. Besides, the Potency entry in assay [11] and in assay [15] was “inactive” in each case. In addition, the Potency is 8.18 µM (active) and 5.03 µM (active) in [7]; 72.9 µM (active) and 79.6 µM (active) in assay [8]; 10.3 µM (active) and 11.2 µM (active) in assay [9]; 36.5 µM (active) and 20 µM (active) in assay [10]; 8.18 µM (active) and 17.8 µM (active) in [12]; 32.6 µM (active) and 35.6 µM (active) in assay [13]. In addition, the Potency in assay [16] is 32.6 µM (active) and 39.9 µM (active).
`C=C(C)C#N`: the Potency entry in assay [1], in assay [2], in [3], in [4], in assay [5] and in assay [6] was “inactive” throughout. Moreover, the Potency entry in [7], in assay [8], in [9], in [10], in assay [11] and in [12] was “inactive” throughout. Besides, the Potency entry in assay [13], in assay [14] and in assay [15] was “inactive” each time.
For the compound `CC1CC(=O)O1` (configuration not stated), the Potency entry in [1], in assay [2], in [3], in assay [4], in [5] and in [6] was “inactive” each time. The Potency entry in assay [7], in assay [8], in assay [9], in [10], in assay [11] and in assay [12] was “inactive” in each case. For the same compound, the Potency entry in assay [13], in assay [14], in assay [15] and in assay [16] was “inactive” each time.
As to `CCC1(c2ccc(N)cc2)CCC(=O)NC1=O` (configuration not stated), the Potency entry in [1], in assay [2], in assay [3], in assay [4], in [5] and in assay [6] was “inactive” each time. Moreover, the Potency entry in assay [18], in assay [7], in [8], in assay [9], in assay [10] and in assay [11] was “inactive” throughout. Besides, the Potency result in assay [12], in [13], in assay [14] and in assay [15] was “inactive” throughout. In addition, in assay [17], the max activation was -2.76% (inactive). In addition, the compound was called inactive in [19]. In assay [16], the Potency was 31.7 µM (active) and 13.8 µM (active).
For `CCC/C=N/O`, the Potency result in assay [1], in assay [2], in [3], in [4], in assay [5] and in assay [6] was “inactive” each time. In addition, the Potency result in [7], in assay [10], in assay [11], in assay [12], in assay [13] and in assay [14] was “inactive” in each case. For the same compound, in assay [15], the Potency entry was “inactive”. Also, the Potency in [8] was 34.2 µM (active) and inactive; in assay [9], 8.6 µM (active) and inactive.
With `CC(C)=CC1C(C(=O)OCc2cccc(Oc3ccccc3)c2)C1(C)C` (configuration not stated), the Potency entry in assay [1], in assay [2], in assay [3], in assay [4], in assay [5] and in [18] was “inactive” in each case. The Potency result in assay [7], in [8], in assay [9], in assay [10], in assay [15] and in assay [16] was “inactive” throughout. Also, the Potency in assay [6] is 24.3 µM (active) and 13.3 µM (active); in [11], 39.9 µM (active) and inactive; in assay [12] it was 7.96 µM (active); in [13] it was 3.17 µM (active) and 3.09 µM (active). For the same compound, in assay [17], the max activation was 1.4% (inactive).
As for `CCCCOC(=O)COC(=O)c1ccccc1C(=O)OCCCC`, the Potency entry in assay [1], in assay [2], in [3], in [4], in assay [5] and in assay [6] was “inactive” in each case. The Potency result in [7], in [8], in assay [9] and in assay [10] was “inactive” throughout. For the same compound, the Potency was 7.93 µM (active) and 11.2 µM (active) in assay [12]; 6.3 µM (active) and 7.1 µM (active) in assay [13]; 11.2 µM (active) and 20 µM (active) in assay [14].
Turning to `C[N+](C)(C)C`, the Potency entry in [1], in assay [2], in assay [3], in assay [4], in assay [5] and in assay [6] was “inactive” throughout. The Potency result in assay [7], in assay [8], in [9], in [10], in assay [11] and in [12] was “inactive” throughout. The Potency result in assay [13], in assay [14] and in [16] was “inactive” in each case.
Consider `CC(C)(C#N)N=NC(C)(C)C#N`, for which the Potency result in assay [1], in assay [2], in [3], in assay [4], in assay [5] and in assay [6] was “inactive” in each case. Moreover, the Potency entry in [7], in [8], in assay [9], in assay [10], in assay [11] and in [12] was “inactive” each time. Further, the Potency entry in assay [13], in assay [14], in [15] and in [16] was “inactive” in each case.
